This passage reports outcome and Potency results from PubChem BioAssay (Tox21).

Molecules are shown by their SMILES. A number with no mark means an inactive call. Results filed as inconclusive are left out. Calls of active or inactive are those of the source. Unless noted, calls come from the whole dose curve; as a rule, active = well fitted curve in the direction sought with a large enough effect in the repeat runs; inconclusive = weak or mixed curves; inactive = no such curve, though single readings can be large; an effect the other way counts as inactive or inconclusive.

A short description of assay [1]: qHTS RealTime-Glo MT Cell Viability Assay in HEK293 cells - 0 hour (AID 1224880). Note: top concentration of the series differs between compounds; nearly all actives have a fitted effect of over 45% in size. The gist of the method: (§1)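 600 cells/well were plated with the nonlytic NanoLuc/prosubstrate reagent, pre-incubated 5 h, then given 23 nL of compound in DMSO. Incubation at 37 C for 40 h, with luminescence from viable-cell-reduced substrate read repeatedly from 0 h.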
A short description of assay [2]: A CellTox Green Cytotoxicity Assay to monitor cytotoxicity in HepG2 cells - 0 hour (AID 1224882). Note: nearly all actives have a fitted effect of over 35% in size. In short, it runs like this: (§2)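 HepG2 cells, 600/well, preincubated 5 h with CellTox Green dye, then exposed to Tox21 compounds in DMSO at 37 C for up to 40 h. Dead-cell DNA fluorescence read at the indicated time point.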
The nature of assay [3]: A CellTox Green Cytotoxicity Assay to monitor cytotoxicity in HepG2 cells - 32 hour (AID 1224883). Note: nearly all actives have a fitted effect of over 50% in size. In short, it runs like this: as §2
A short description of assay [4]: A CellTox Green Cytotoxicity Assay to monitor cytotoxicity in HEK293 cells - 8 hour (AID 1224884). Note: nearly all actives have a fitted effect of over 35% in size. In short, it runs like this:
(§3)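 HEK293 cells, 600/well, were preincubated 5 hours and then exposed to compounds at 37 C for up to 40 hours. A cell-impermeant cyanine dye staining dead-cell DNA was read by fluorescence at 0, 8, 16, 24, 32 and 40 h time points.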

A short description of assay [5]: qHTS RealTime-Glo MT Cell Viability Assay in HepG2 cells - 16 hour (AID 1224885). Note: nearly all actives have a fitted effect of over 50% in size. The gist of the method: (§4)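 Compound treatment began 5 h after plating HepG2 cells (600/well) with NanoLuc luciferase and prosubstrate. Plates stayed at 37 C for 40 h; luminescence was captured at six time points, 0 h through 40 h.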
Background: Quantitative high-throughput screening tests each substance at several concentrations.

The nature of assay [6]: qHTS RealTime-Glo MT Cell Viability Assay in HEK293 cells - 24 hour (AID 1224886). Note: top concentration of the series differs between compounds; nearly all actives have a fitted effect of over 50% in size. The gist of the method: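 Quantitative high-throughput screen of the Tox21 10K library in HEK293: cells and RealTime-Glo reagents plated together, compound added at 5 h, luminescence monitored through 40 h at 37 C.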
Assay [7] is described as follows: qHTS RealTime-Glo MT Cell Viability Assay in HEK293 cells - 8 hour (AID 1224887). Note: top concentration of the series differs between compounds; nearly all actives have a fitted effect of over 50% in size. The gist of the method: as §1
Assay [8] is described as follows: qHTS RealTime-Glo MT Cell Viability Assay in HepG2 cells - 0 hour (AID 1224889). Note: nearly all actives have a fitted effect of over 50% in size. In short, it runs like this: as §4
The nature of assay [9]: A CellTox Green Cytotoxicity Assay to monitor cytotoxicity in HepG2 cells - 8 hour (AID 1224890). Note: nearly all actives have a fitted effect of over 45% in size. In short, it runs like this:
as §2

Assay [10] is described as follows: qHTS assay to identify small molecule antagonists of the estrogen receptor alpha (ER-alpha) signaling pathway using the BG1 cell line in the presence of 0.1 nM 17-beta-estradiol - cell viability counter screen (AID 1259241). Note: nearly all actives have a fitted effect of over 40% in size. The gist of the method: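 Estradiol-stimulated (0.1 nM) VM7Luc4E2 cells exposed to compounds 22 hr; viability measured by fluorescence of cleaved CellTiter-Fluor substrate after 30 min.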

Assay [11] in a line: qHTS assay to identify small molecule antagonists of the androgen receptor (AR) signaling pathway using the MDA cell line in the presence of 0.5 nM R1881 - cell viability counter screen (AID 1259242). Note: nearly all actives have a fitted effect of over 45% in size. In short, it runs like this: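 MDA-kb2 cells (MMTV-luciferase, AR/GR responsive) were treated with compounds plus 0.5 nM R1881 (final) for 16 hr at 37C, 0% CO2. Viability was then read in the same wells as live-cell protease fluorescence (CellTiter-Fluor, 30 min).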

Assay [12] is described as follows: qHTS assay to identify small molecule HDAC inhibitors (AID 1259364). Note: nearly all actives have a fitted effect of over 45% in size. Note: potency is the fitted concentration of half-maximal effect. In short, it runs like this: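 Wild-type HCT-116 cells, plated overnight at 37 C, exposed to compounds 2 hr at 37 C; luminogenic HDAC-Glo substrate then added 30 min at room temperature. Luminescence reports relative endogenous class I/II HDAC activity.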
Assay [13] is described as follows: qHTS assay to identify small molecule HDAC inhibitors - cell viability counter screen (AID 1259365). In short, it runs like this:
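After overnight seeding at 1,500 cells per well, wild-type HCT-116 cultures took up compounds in DMSO for 2hr at 37 C. Viable cell content came from luminescence with CellTiter-Glo.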

Assay [14] can be described thus: qHTS assay to identify small molecule agonists of the sonic hedgehog signaling (Shh) pathway - cell viability counter screen (AID 1259366). Note: nearly all actives have a fitted effect of over 50% in size. Note: potency is the fitted concentration of half-maximal effect. In short, it runs like this: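 Same-well cytotoxicity read. Gli1-Luc reporter 3T3 cells; compounds 24hr, 37C/5% CO2; CellTiter-Fluor fluorescence.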
Assay [15] is described as follows: qHTS assay to identify small molecule antagonists of the sonic hedgehog signaling (Shh) pathway - cell viability counter screen (AID 1259367). Note: nearly all actives have a fitted effect of over 55% in size. Note: potency is the fitted concentration of half-maximal effect. In short, it runs like this: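 Using CellTiter-Fluor, viability of Gli1-Luc reporter 3T3 cells is read by fluorescence in the wells used for the Shh luciferase assay. Treatment lasts 23 hr with conditioned medium, then reagent 1 hr at 37C.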

The nature of assay [16]: A CellTox Green Cytotoxicity Assay to monitor cytotoxicity in HEK293 cells - 32 hour (AID 1224881). Note: nearly all actives have a fitted effect of over 40% in size. In short, it runs like this: as §3
Assay [17] can be described thus: A CellTox Green Cytotoxicity Assay to monitor cytotoxicity in HEK293 cells - 16 hour (AID 1224888). Note: nearly all actives have a fitted effect of over 35% in size. The gist of the method: as §3
For assay [18], the target named is Estrogen receptor (Homo sapiens) (UniProt P03372). As to the kind of experiment: qHTS assay to identify small molecule antagonists of the estrogen receptor alpha (ER-alpha) signaling pathway using the BG1 cell line in the presence of 0.1 nM 17-beta-estradiol (AID 1259244). Note: nearly all actives have a fitted effect of over 50% in size. In short, it runs like this: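 VM7Luc4E2 cells (endogenous full-length ER-alpha, 4×ERE-luciferase), kept 5 days in phenol red-free, charcoal-stripped FBS medium; 4,000 cells/well. Compounds added with 0.1 nM (final) 17beta-estradiol, 22 hr at 37C; luminescence read with ONE-Glo after 30 min.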

Assay [19] in a line: qHTS assay to identify small molecule phospholipidosis (PLD) inducers (AID 1259344; active = well fitted curve in the direction sought with a large enough effect; an effect the other way counts as inactive or inconclusive). The gist of the method:
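Fluorescent phospholipid staining (LipidTOX Red) measured by automated microscopy in fixed HepG2 cells after 24 h treatment; nuclei counterstained with Hoechst 33342; amiodarone as reference inducer.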

Estrogen receptor (Homo sapiens), sequence (P03372 whole entry, looked up): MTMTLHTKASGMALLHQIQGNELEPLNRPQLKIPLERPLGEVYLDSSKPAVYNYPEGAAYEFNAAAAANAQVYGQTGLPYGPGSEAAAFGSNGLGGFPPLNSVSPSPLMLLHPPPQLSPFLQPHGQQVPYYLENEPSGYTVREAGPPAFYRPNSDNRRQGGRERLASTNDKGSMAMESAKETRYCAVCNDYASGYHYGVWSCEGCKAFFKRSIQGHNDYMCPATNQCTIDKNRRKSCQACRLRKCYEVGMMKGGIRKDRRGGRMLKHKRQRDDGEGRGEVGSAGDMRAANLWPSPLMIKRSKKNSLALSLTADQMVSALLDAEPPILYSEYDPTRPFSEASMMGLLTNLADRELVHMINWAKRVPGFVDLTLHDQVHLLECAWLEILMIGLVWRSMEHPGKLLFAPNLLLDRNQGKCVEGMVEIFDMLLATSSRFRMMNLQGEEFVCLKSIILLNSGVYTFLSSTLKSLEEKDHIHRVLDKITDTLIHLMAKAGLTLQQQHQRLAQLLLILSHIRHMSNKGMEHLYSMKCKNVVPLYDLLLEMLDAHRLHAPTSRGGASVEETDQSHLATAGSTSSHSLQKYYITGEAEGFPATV

Consider `C=CCc1cc(OC)c2c(c1)OCO2`, for which the outcome in assay [1], in assay [2], in assay [8], in assay [10] and in assay [13] was inactive. The Potency entry in assay [3], in assay [4], in assay [5], in assay [6], in [7] and in assay [9] was “inactive” throughout. The Potency entry in assay [11], in assay [12], in assay [14] and in assay [15] was “inactive” throughout.

Regarding `Cn1c(CCCC(=O)O)nc2cc(N(CCCl)CCCl)ccc21`, the Potency result in assay [16], in [3], in assay [4], in assay [5], in [6] and in assay [7] was “inactive” throughout. Moreover, the Potency entry in assay [17], in assay [9], in assay [11], in [18], in assay [19] and in assay [14] was “inactive” throughout. In addition, in assay [15], the Potency entry is “inactive”. The result in assay [2], in [8], in assay [10] and in [13] was inactive.

`CCCC(C)(COC(N)=O)COC(N)=O`: the call in assay [1], in [8] and in assay [10] was inactive. For the same compound, the Potency entry in [16], in assay [4], in assay [5], in [7], in assay [17] and in [9] was “inactive” in each case. Further, the Potency entry in [11], in assay [19], in assay [12], in [14] and in assay [15] was “inactive” in each case.

As for `C=C1CC[C@@]2(O)[C@H]3Cc4ccc(O)c5c4[C@@]2(CCN3CC2CC2)[C@H]1O5`, the outcome in assay [1] and in assay [8] was inactive. In addition, the Potency entry in [16], in [3], in assay [4], in [5], in assay [7] and in assay [9] was “inactive” in each case. Further, the Potency result in assay [11], in [19], in assay [14] and in assay [15] was “inactive” each time.

For the compound `CCC(C(N)=O)N1CCCC1=O` (stereo not drawn), the call in assay [1], in assay [8], in assay [10] and in assay [13] was inactive. The Potency entry in assay [16], in assay [4], in assay [5], in assay [6], in [7] and in assay [17] was “inactive” throughout. Moreover, the Potency entry in [9], in assay [11], in assay [18], in [19], in assay [12] and in assay [14] was “inactive” each time. For the same compound, the Potency entry in assay [15] was “inactive”.

Take `Cn1c(N)nc2c3cccnc3ccc21`: the call in assay [1], in assay [2], in assay [8] and in [13] was inactive. The Potency entry in assay [3], in assay [4], in assay [5], in assay [6], in assay [7] and in assay [17] was “inactive” each time. The Potency entry in assay [9], in assay [11], in [18] and in assay [12] was “inactive” throughout. Further, the Potency in assay [14] and in assay [15] was 26 µM (active) each time.

`ClCC1CO1` (stereo not drawn): the outcome in assay [1], in assay [8] and in assay [13] was inactive. Further, the Potency entry in [16], in [3], in assay [4], in assay [5], in assay [6] and in assay [7] was “inactive” in each case. For the same compound, the Potency entry in [17], in assay [9], in assay [11], in assay [18], in assay [19] and in [12] was “inactive” throughout. Also, the Potency result in assay [14] and in assay [15] was “inactive” throughout.

For the compound `CCOC(=O)Nc1cccc(OC(=O)Nc2ccccc2)c1`, the compound was classed as inactive in assay [1], in assay [8] and in assay [13]. Further, the Potency result in assay [16], in [4], in assay [5], in assay [6], in assay [7] and in assay [17] was “inactive” each time. The Potency result in [9], in assay [11], in assay [18], in assay [14] and in assay [15] was “inactive” throughout. In assay [12], the Potency is 3.86 µM (active).
